Test [1] in a line: NCI Yeast Anticancer Drug Screen. Data for the rad50 strain (AID 155).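 Note: 0% = growth of vehicle-only cultures of the same strain.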 Conditions: S. cerevisiae rad50 strain growth inhibition, stronger effect = higher value. In a few lines: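 Vehicle-treated cultures provide the reference for the growth inhibition reported for compound-exposed, repair-deficient yeast.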
A short description of test [2]: NCI Yeast Anticancer Drug Screen. Data for the mec2-1 strain (AID 157). Conditions: S. cerevisiae mec2-1 strain, stronger effect = higher value. In a few lines: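 Using mec2-1 yeast: add compound, measure growth, express inhibition versus vehicle-treated cultures.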
Test [3] is described as follows: NCI Yeast Anticancer Drug Screen. Data for the sgs1 mgt1 strain (AID 161).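 Note: 0% = growth of cultures given vehicle only.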 Particulars: S. cerevisiae sgs1 mgt1 strain, stronger effect = higher value. In a few lines:
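Percent growth inhibition was derived by comparing compound-exposed mutant yeast with vehicle-exposed cultures. The strain carries alterations in DNA damage repair.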

Test [4] in a line: NCI Yeast Anticancer Drug Screen. Data for the cln2 rad14 strain (AID 165).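 Note: 0% = growth equal to vehicle treated cultures.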 Particulars: S. cerevisiae cln2 rad14 strain, stronger effect = higher value. In a few lines:
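Yeast strain cln2 rad14, bearing defects in cell cycle control and DNA repair, serves as the test system; values reflect growth inhibition compared with vehicle.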

A short description of test [5]: NCI Yeast Anticancer Drug Screen. Data for the bub3 strain (AID 167). Conditions: S. cerevisiae bub3 mutant strain, stronger effect = higher value. The essentials:
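Mutant yeast screening strain plus compound; vehicle-treated cultures serve as the 0% inhibition reference.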

A short description of test [6]: NCI Yeast Anticancer Drug Screen. Data for the mlh1 rad18 strain (AID 175). Conditions: S. cerevisiae mlh1 rad18 strain growth inhibition, stronger effect = higher value. In a few lines: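 Steps: expose repair-defective yeast to compound; measure growth; express inhibition against vehicle-treated controls.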
[7] abbreviates: at 5.0 µM (retest, dose inferred, filed as 0.5).
Setting [8] is: at 50.0 µM (retest, dose inferred, filed as 5.0).

The panel holds about 79,000 compounds, 15% with a hit somewhere; the sample as a whole holds those more often. Unmarked numbers belong to inactive results. The source made the active and inactive calls. Cut-off read from the data, not from the text of the source: active = growth inhibition above about 70%; inactive = the rest.

Regarding `CCN(CC)CCCC(C)Nc1c2ccccc2nc2c(C)cc(Br)cc12` (stereo not given), the growth inhibition in test [1] (setting [7]) is 2%; in test [1] (setting [8]) it was 72% (active); in test [1] (at 50.0 µM), 58%; in test [2] (setting [7]) it was 8%; in test [2] (setting [8]) it was 61%; in test [2] (at 50.0 µM) it was 39.5%. Also, the growth inhibition was 17% in test [3] (setting [7]); 76% (active) in test [3] (setting [8]); 63.1% in test [3] (at 50.0 µM); 19% in test [4] (setting [7]); 66% in test [4] (setting [8]); 91.2% (active) in test [4] (at 50.0 µM). Moreover, the growth inhibition in test [5] (setting [7]) is 17%; in test [5] (setting [8]), 71% (active); in test [5] (at 50.0 µM), 36.9%; in test [6] (setting [7]) it was 8%; in test [6] (setting [8]), 69%; in test [6] (at 50.0 µM), 50.1%.
For the molecule `O/N=C1/C(=C/c2ccc3c(c2)OCO3)CCCC1C(NO)c1ccc2c(c1)OCO2` (stereo not given), the growth inhibition in test [1] (setting [7]) was -2%; in test [1] (setting [8]) it was 65%; in test [1] (at 50.0 µM), 82.3% (active); in test [2] (setting [7]) it was -2%; in test [2] (setting [8]) it was 3%; in test [2] (at 50.0 µM), 90.5% (active). Also, the growth inhibition in test [3] (setting [7]) is 4%; in test [3] (setting [8]), 50%; in test [3] (at 50.0 µM) it was 97% (active); in test [4] (setting [7]), -5%; in test [4] (setting [8]), 25%; in test [4] (at 50.0 µM), -7.15%. Besides, the growth inhibition in test [5] (setting [7]) was -2%; in test [5] (setting [8]) it was 51%; in test [5] (at 50.0 µM), 38.4%; in test [6] (setting [7]), -3%; in test [6] (setting [8]), 27%; in test [6] (at 50.0 µM), 97.4% (active).
As to `O=C1c2ccccc2C(=O)c2cc(N3C(=O)C=CC3=O)ccc21`, the growth inhibition in test [1] (setting [7]) is 54%; in test [1] (setting [8]), 83% (active); in test [1] (at 50.0 µM), 90.7% (active); in test [2] (setting [7]), 50%; in test [2] (setting [8]), 89% (active); in test [2] (at 50.0 µM), 92% (active). For the same molecule, the growth inhibition in test [3] (setting [7]) was 96% (active); in test [3] (setting [8]), 98% (active); in test [3] (at 50.0 µM), 91.5% (active); in test [4] (setting [7]), 53%; in test [4] (setting [8]) it was 99% (active); in test [4] (at 50.0 µM), 91.7% (active). The growth inhibition in test [5] (setting [7]) is 97% (active); in test [5] (setting [8]), 97% (active); in test [5] (at 50.0 µM), 87.8% (active); in test [6] (setting [7]) it was 47%; in test [6] (setting [8]), 80% (active); in test [6] (at 50.0 µM) it was 91.5% (active).
For `Cn1c(=O)c2c3oc(=O)cc(O)c3c(=O)n3c4ccccc4n(c1=O)c23`, the growth inhibition in test [1] (setting [7]) was 38%; in test [1] (setting [8]) it was 83% (active); in test [1] (at 50.0 µM), 74.8% (active); in test [2] (setting [7]), 29%; in test [2] (setting [8]), 69%; in test [2] (at 50.0 µM), 19.9%. In addition, the growth inhibition in test [3] (setting [7]) was 35%; in test [3] (setting [8]), 86% (active); in test [3] (at 50.0 µM), 45%; in test [4] (setting [7]) it was 34%; in test [4] (setting [8]), 45%; in test [4] (at 50.0 µM), 42.5%. Also, the growth inhibition was 31% in test [5] (setting [7]); 75% (active) in test [5] (setting [8]); 42.3% in test [5] (at 50.0 µM); 53% in test [6] (setting [7]); 92% (active) in test [6] (setting [8]); 42.1% in test [6] (at 50.0 µM).
With `O=c1c2cc3ccccc3cc2c(=O)n2n1CC=CC2`, the growth inhibition was 8% in test [1] (setting [7]); 39% in test [1] (setting [8]); 74.2% (active) in test [1] (at 50.0 µM); -1% in test [2] (setting [7]); 6% in test [2] (setting [8]); 15.9% in test [2] (at 50.0 µM). For the same molecule, the growth inhibition in test [3] (setting [7]) is 9%; in test [3] (setting [8]), 18%; in test [3] (at 50.0 µM), 22%; in test [4] (setting [7]) it was 4%; in test [4] (setting [8]), 10%; in test [4] (at 50.0 µM) it was 26.8%. In addition, the growth inhibition in test [5] (setting [7]) is 2%; in test [5] (setting [8]), -1%; in test [5] (at 50.0 µM) it was -0.8%; in test [6] (setting [7]), 25%; in test [6] (setting [8]), 46%; in test [6] (at 50.0 µM), 10.8%.
In the case of `Cc1ccc(C2(O)CC(c3ccc([N+](=O)[O-])o3)=NN2C(=O)COc2ccc(Cl)cc2)cc1` (stereo not given), the growth inhibition is 46% in test [1] (setting [7]); 46% in test [1] (setting [8]); 6.1% in test [1] (at 50.0 µM); 29% in test [2] (setting [7]); 29% in test [2] (setting [8]); 51.9% in test [2] (at 50.0 µM). Also, the growth inhibition in test [3] (setting [7]) was 39%; in test [3] (setting [8]), 39%; in test [3] (at 50.0 µM), 52.6%; in test [4] (setting [7]) it was 11%; in test [4] (setting [8]) it was 11%; in test [4] (at 50.0 µM), 70.3% (active). The growth inhibition is 10% in test [5] (setting [7]); 10% in test [5] (setting [8]); 37.6% in test [5] (at 50.0 µM); 43% in test [6] (setting [7]); 43% in test [6] (setting [8]); 34.3% in test [6] (at 50.0 µM).
For `C1=CN2C(c3ccccc3)=NN(c3ccccc3)[C@@H]2c2ccccc21`, the growth inhibition in test [1] (setting [7]) was -4%; in test [1] (setting [8]), 70% (active); in test [1] (at 50.0 µM), 60.6%; in test [2] (setting [7]), -6%; in test [2] (setting [8]), 53%; in test [2] (at 50.0 µM), 42%. In addition, the growth inhibition is -3% in test [3] (setting [7]); 50% in test [3] (setting [8]); 56.3% in test [3] (at 50.0 µM); 0% in test [4] (setting [7]); 22% in test [4] (setting [8]); 27.8% in test [4] (at 50.0 µM). In addition, the growth inhibition in test [5] (setting [7]) is 1%; in test [5] (setting [8]), 79% (active); in test [5] (at 50.0 µM) it was 59.5%; in test [6] (setting [7]) it was 2%; in test [6] (setting [8]), 72% (active); in test [6] (at 50.0 µM), 54.8%.
On to `C1=CC2OC1c1cc3ccccc3cc12`, for which the growth inhibition is 13% in test [1] (setting [7]); 92% (active) in test [1] (setting [8]); 87.5% (active) in test [1] (at 50.0 µM); 11% in test [2] (setting [7]); 98% (active) in test [2] (setting [8]); 96.5% (active) in test [2] (at 50.0 µM). Also, the growth inhibition was 10% in test [3] (setting [7]); 98% (active) in test [3] (setting [8]); 89.9% (active) in test [3] (at 50.0 µM); 23% in test [4] (setting [7]); 98% (active) in test [4] (setting [8]); 95.6% (active) in test [4] (at 50.0 µM). Further, the growth inhibition in test [5] (setting [7]) is 6%; in test [5] (setting [8]), 97% (active); in test [5] (at 50.0 µM) it was 95% (active); in test [6] (setting [7]) it was 34%; in test [6] (setting [8]), 97% (active); in test [6] (at 50.0 µM), 95.2% (active).
For the molecule `OC(CC(CC(O)(C(F)(F)Cl)C(F)(F)Cl)=NNc1ccccc1)(C(F)(F)Cl)C(F)(F)Cl`, the growth inhibition in test [1] (setting [7]) is 87% (active); in test [1] (setting [8]), 99% (active); in test [1] (at 50.0 µM) it was 99% (active); in test [2] (setting [7]), 91% (active); in test [2] (setting [8]), 99% (active); in test [2] (at 50.0 µM), 99.2% (active). The growth inhibition is 79% (active) in test [3] (setting [7]); 98% (active) in test [3] (setting [8]); 99.3% (active) in test [3] (at 50.0 µM); 83% (active) in test [4] (setting [7]); 99% (active) in test [4] (setting [8]); 99.2% (active) in test [4] (at 50.0 µM). The growth inhibition in test [5] (setting [7]) was 52%; in test [5] (setting [8]), 99% (active); in test [5] (at 50.0 µM) it was 99% (active); in test [6] (setting [7]) it was 93% (active); in test [6] (setting [8]), 99% (active); in test [6] (at 50.0 µM), 99% (active).
For the molecule `Cc1ccc(CN2CC(=O)N3Cc4ccccc4CN3C(=O)C2)cc1`, the growth inhibition in test [1] (setting [7]) is -1%; in test [1] (setting [8]), -3%; in test [1] (at 50.0 µM), -3.95%; in test [2] (setting [7]), -6%; in test [2] (setting [8]), -15%; in test [2] (at 50.0 µM), 6.6%. Also, the growth inhibition in test [3] (setting [7]) is 4%; in test [3] (setting [8]), 4%; in test [3] (at 50.0 µM) it was 10.4%; in test [4] (setting [7]) it was 0%; in test [4] (setting [8]), -3%; in test [4] (at 50.0 µM) it was -8.8%. Besides, the growth inhibition is 5% in test [5] (setting [7]); 30% in test [5] (setting [8]); 83.4% (active) in test [5] (at 50.0 µM); -5% in test [6] (setting [7]); -2% in test [6] (setting [8]); -20.2% in test [6] (at 50.0 µM).

The values are drawn from PubChem BioAssay (NCI).
